Laboratory results from the supplement of paper PMC6555819.

Tests used:
Assay in all cases: PBM binding z-score (relative to random genomic background probes); higher = stronger binding; sequences stand for … in GC…GCGATTGACAGCGTAGAATGAAGG
[1] = test system: FXR:RXRa (NR concentration 270 nM, RXRa partner concentration 90 nM)
Summary of the method: (§1)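 Custom Agilent 4×180K protein-binding microarrays carried double-stranded probes, each with a 34-nt variable region. These regions held direct-repeat seeds, single-nucleotide variants, half-site ablations and random human genomic background sequences. Ligand-free nuclear receptor dimers were incubated on the arrays for 1 h, antibodies against each partner (one per run) detected binding, and scanned fluorescence was regression-normalized. Binding z-scores take the random background probes as reference.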

[2] = test system: LXRa:RXRa (NR concentration 270 nM, RXRa partner concentration 90 nM)
Summary of the method: as §1

[3] = test system: LXRa homodimer (NR concentration 270 nM)
Summary of the method: as §1

[4] = test system: LXRb:RXRa (NR concentration 270 nM, RXRa partner concentration 90 nM)
Summary of the method: as §1

[5] = test system: LXRb homodimer (NR concentration 270 nM)
Summary of the method: as §1

[6] = test system: PPARa:RXRa (NR concentration 270 nM, RXRa partner concentration 90 nM)
Summary of the method: as §1

[7] = test system: PPARg:RXRa (NR concentration 180 nM, RXRa partner concentration 90 nM)
Summary of the method: as §1

[8] = test system: PPARg:RXRa 270nM:90nM, anti-RXR (NR concentration 270 nM, RXRa partner concentration 90 nM)
Summary of the method: as §1

[9] = test system: PPARg:RXRa 30nM:10nM, anti-RXR (NR concentration 30 nM, RXRa partner concentration 10 nM)
Summary of the method: as §1

[10] = test system: PPARg:RXRa 90nM:30nM, anti-RXR (NR concentration 90 nM, RXRa partner concentration 30 nM)
Summary of the method: as §1

[11] = test system: PPARg:RXRa DBDmut IVT, anti-RXR (DBD mutation: RXRa K156A/R161A, NR concentration 270 nM, RXRa partner concentration 90 nM)
Summary of the method: as §1

[12] = test system: PPARg:RXRa IVT, anti-PPARg (NR concentration 270 nM, RXRa partner concentration 90 nM)
Summary of the method: as §1

[13] = test system: PPARg DBDmut:RXRa IVT, anti-PPARg (DBD mutation: PPARg1 K132A/R137A, NR concentration 270 nM, RXRa partner concentration 90 nM)
Summary of the method: as §1

[14] = test system: PPARg DBDmut IVT, anti-PPARg (DBD mutation: PPARg1 K132A/R137A, NR concentration 270 nM)
Summary of the method: as §1

[15] = test system: PPARg homodimer (NR concentration 180 nM)
Summary of the method: as §1

[16] = test system: PXR:RXRa (NR concentration 270 nM, RXRa partner concentration 90 nM)
Summary of the method: as §1

[17] = test system: PXR homodimer (NR concentration 270 nM)
Summary of the method: as §1

[18] = test system: RARa:RXR (NR concentration 270 nM, RXRa partner concentration 90 nM)
Summary of the method: as §1

[19] = test system: RARa homodimer (NR concentration 270 nM)
Summary of the method: as §1

[20] = test system: RARb:RXRa (NR concentration 270 nM, RXRa partner concentration 90 nM)
Summary of the method: as §1

Sequence | PBM binding z-score [1] | PBM binding z-score [2] | PBM binding z-score [3] | PBM binding z-score [4] | PBM binding z-score [5] | PBM binding z-score [6] | PBM binding z-score [7] | PBM binding z-score [8] | PBM binding z-score [9] | PBM binding z-score [10] | PBM binding z-score [11] | PBM binding z-score [12] | PBM binding z-score [13] | PBM binding z-score [14] | PBM binding z-score [15] | PBM binding z-score [16] | PBM binding z-score [17] | PBM binding z-score [18] | PBM binding z-score [19] | PBM binding z-score [20]
GCTAGTTGGTCAGTAAAAGGTCACAGACCGGTCG | 3.72 | 4.57 | 4.2 | 4.1 | 0.607 | 5.07 | 3.41 | 4.95 | 2.71 | 4.5 | 1.25 | 3.03 | -0.272 | 0.44 | 3.83 | 4.92 | 1.24 | 6.32 | 1.97 | 4.51
TGAATGAGGTTAAAGATCGGGGAACGTGGCGTCG | 2.84 | 2.61 | -0.0577 | 1.64 | 0.61 | 4.29 | 4.54 | 5.57 | 3.66 | 5.49 | 2.68 | 3.12 | 1.11 | -0.0519 | 0.857 | 1.55 | 0.231 | 2.5 | 0.262 | 2.15
ATCGAAAGGTCGTGAGGTGAGTGTACAGAAAGGC | 4.91 | 4.05 | 0.411 | 3.06 | 0.507 | 4.99 | 3.61 | 4.47 | 1.35 | 3.32 | 0.429 | 2.63 | 1.08 | 0.59 | 1.74 | 3.17 | 0.525 | 3.97 | 1.08 | 4.04
GCTCCTAGGTCAACTGATGGTCAGCTAAAGCTCG | 4.73 | 3.62 | 0.561 | 3.01 | 0.879 | 4.1 | 2.53 | 3.46 | 1.21 | 2.51 | 4.98 | 3.97 | -0.903 | 0.266 | 2.06 | 2.28 | -0.577 | 3.53 | -0.186 | 4.35
TCTAGTTGGTCACGGAGGTCACACCCGACGGGTA | 3.19 | 3.31 | 2.4 | 3.2 | 0.762 | 3.73 | 3.54 | 4.03 | 3.5 | 3.66 | 2.48 | 4.28 | 1.28 | 1.19 | 2.95 | 4.15 | 1.24 | 4.2 | 1.58 | 3.79
CAAACTAGGTTAAAGGTCAAAGTCGAGCCAACCA | 6.87 | 6.3 | 5.27 | 6 | 2.67 | 7.07 | 13.2 | 11 | 14.1 | 13.4 | 7.78 | 8.2 | 3.63 | 3.37 | 5.35 | 6.11 | 1.51 | 7.9 | 3.41 | 4.76
ACAAACAGGTGAGTGAAGGTAACTCAGCTGGACG | 0.326 | -0.0872 | -0.278 | -0.542 | -0.3 | 0.367 | 0.682 | 0.103 | 0.0977 | 0.229 | 1.21 | 1.19 | 0.208 | 0.336 | 0.244 | -0.255 | -0.143 | 0.192 | 0.0567 | 0.585
CCTTACGGGTCACTCCAGGCTATAGCATCGGAGT | 4.45 | 5.59 | -0.324 | 2.91 | -0.145 | 4.07 | 2.95 | 3.31 | 0.716 | 1.9 | 2.55 | 3.11 | -0.0425 | -0.418 | 0.988 | 3.3 | -0.213 | 3.16 | 0.0642 | 3.51
AGTCAAAGTTCACTAAGTAACGTAAGATTCAGCT | 4.76 | 4.94 | 3.18 | 3.15 | 1.11 | 3.95 | 5.72 | 5.28 | 2.69 | 4.76 | 0.606 | 2.21 | 1.04 | 1.31 | 1.66 | 3.63 | 2.31 | 2.77 | 1.23 | 4.8
ATCTCTATGTAACAAGTTCAGTGAAAGAGAGGAC | -0.00461 | 0.0801 | 0.289 | 0.189 | 0.769 | 0.267 | 0.597 | 0.532 | 0.31 | 0.575 | -0.367 | 0.29 | 1.13 | 0.92 | 0.596 | 1.35 | 1.37 | 0.511 | 0.404 | 1.08
TTACCAAGGCGAGCTGAGGTCGTTGATCCAACTC | 0.487 | 0.298 | -0.362 | 0.482 | -0.87 | 0.95 | -0.35 | 0.0213 | -0.31 | 0.219 | 0.105 | -0.00723 | -0.484 | -0.938 | -0.375 | 1.71 | 0.0318 | 1.57 | -0.628 | 0.286
TAAGACAGGTGAAGGTAACTCAGGTACGCAGTCG | 0.669 | 1.42 | 0.116 | 0.904 | 1.51 | 0.916 | 1.01 | 1.38 | 1.67 | 1.57 | 0.644 | 1.64 | 0.53 | 0.465 | 0.394 | 0.257 | 0.588 | 0.526 | 0.631 | 1.51
GCAACGAGGGCAAGTTGATAGCAGAGTTTGATGG | 0.996 | 0.513 | -0.434 | 0.332 | -0.572 | 1.49 | 0.841 | 1 | 0.0166 | 0.481 | 2.75 | 1.85 | -0.194 | -0.32 | 0.288 | 0.924 | 0.464 | 0.816 | -0.0307 | 2.8
GCTAGTTGGTCAGTAAAAGGTCACATACCGGTCG | 2.76 | 4.16 | 4.82 | 4.01 | 0.816 | 4.22 | 2.57 | 4.42 | 2.3 | 3.92 | 1.23 | 2.96 | 0.372 | 0.203 | 6.37 | 4.88 | 0.988 | 5.66 | 3.62 | 4.23
